Laboratory results reported in PubChem BioAssay (NCATS).
Results filed as inconclusive are left out. Values without a mark were called inactive. Calls of active or inactive are those of the source. The call rests on the fitted dose curve; in most records, active means well fitted cell-killing curve with a large enough effect; inconclusive means small, poorly fitted or top-dose-only effect; inactive means flat fitted curve, though single readings scatter.

experiment: qHTS assay to identify small molecule inhibitors of chordoma cells - UCH-2 (AID 1259356); settings: UCH-2 chordoma viability, CellTiter-Glo ATP luminescence, 48 h; series mostly up to 46.1 µM; activity change, negative = inhibition: at the top concentration
On the % scale 0 is the no-effect control and ±100 the full control effect; potency means the concentration at half of the fitted maximal effect.

Compound	activity change, negative = inhibition	Potency
CCCCCCCCCC(=O)O[C@H]1CC[C@H]2[C@@H]3CCC4=CC(=O)CC[C@]4(C)[C@H]3CC[C@]12C	3.55%	–
CCON=O	5.73%	–
C[C@]12CC[C@H](OS(=O)(=O)O)CC1=CC[C@@H]1[C@@H]2CC[C@]2(C)C(=O)CC[C@@H]12	6.46%	–
Oc1cccc[c]1[Hg][Cl]	–	13 µM (active)
C[C@]12CC[C@H]3[C@@H](CCC4=C(Cl)C(=O)CC[C@@]43C)[C@@H]1CC[C@@H]2O	7.81%	–
CCOC(=O)c1ccccc1C(=O)OCC	5.69%	–
O=C(O)C(Cl)(Cl)Cl	4.55%	–
C=CCN=C=S	6.65%	–
O=S(=O)(O)c1cc(O)ccc1O	11.1% [at 20.6 µM]	–
CNC(=O)OCC[N+](C)(C)C	12%	–
O=C(CCl)c1ccc(Oc2ccc(C(=O)CCl)cc2)cc1	-10.8%	–
CC(=O)O[C@H]1C[C@H](O[C@H]2[C@@H](O)C[C@H](O[C@H]3[C@@H](O)C[C@H](O[C@H]4CC[C@@]5(C)[C@H](CC[C@@H]6[C@@H]5C[C@@H](O)[C@]5(C)[C@@H](C7=CC(=O)OC7)CC[C@]65O)C4)O[C@@H]3C)O[C@@H]2C)O[C@H](C)[C@H]1O[C@@H]1O[C@H](CO)[C@@H](O)[C@H](O)[C@H]1O	–	0.146 µM (active)
CC(=O)Oc1ccc2c3c1O[C@H]1[C@@H](OC(C)=O)C=C[C@H]4[C@@H](C2)N(C)CC[C@@]341	0.0713%	–
CC1(C)[C@H](C=C(Cl)Cl)[C@H]1C(=O)OCc1c(F)c(F)cc(F)c1F	3.66%	–
CNC1(c2ccccc2Cl)CCCCC1=O (configuration not stated)	–	inactive
ClC=C(Cl)Cl	-4.44%	–
CC(C)CCC(=O)O[C@H]1CC[C@H]2[C@@H]3CCC4=CC(=O)CC[C@]4(C)[C@H]3CC[C@]12C	6.39%	–
